These results are taken from PubChem BioAssay (NCATS).

The nature of assay [1]: Primary qHTS for inhibitors of nuclear receptor binding SET domain protein 2 (NSD2) in an isogenic RCH-ACV NSD2 p.E1099K mutant (9B) (AID 1645876). Further: nearly all actives have a fitted effect of over 70% in size. Further: potency means the concentration at half of the fitted maximal effect.
Assay [2] in a line: Primary qHTS for inhibitors of nuclear receptor binding SET domain protein 2 (NSD2) in an RCH-ACV wild type WT cells (2C) (AID 1645877). Further: nearly all actives have a fitted effect of over 70% in size. Further: potency means the concentration at half of the fitted maximal effect. In general terms: In qHTS, concentration-response curves come from the screen itself.
The target of assay [3] is Glutathione peroxidase 1 (Homo sapiens) (UniProt P07203). Nature of the assay: Primary qHTS Assay for Inhibitors of Recombinant Selenoprotein Glutathione Peroxidase 1 (GPX1) (AID 1845191). Further: nearly all actives have a fitted effect of over 65% in size. The method in brief: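 GPX1 10 nM, GR 100 nM, GSH 1 mM, NADPH 0.5 mM, CHP 0.5 mM (final). 30-min cpd preincubation, RT. Ex340/Em450 read t=0, t=15 min.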
The target in assay [4] is Phospholipid hydroperoxide glutathione peroxidase GPX4 (Homo sapiens) (UniProt P36969). Put plainly: Primary qHTS Assay for Inhibitors of Recombinant Selenoprotein Glutathione Peroxidase 4 (GPX4) (AID 1845192). Further: nearly all actives have a fitted effect of over 65% in size. The method in brief: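 qHTS, GR-coupled: GPX4 200 nM + cpd 30 min RT → GSH 1 mM, NADPH 0.5 mM, GR 100 nM → CHP 0.5 mM start; fluor 340/450 at t0 and t15 min; no-enzyme wells as control.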

A short description of assay [5]: qHTS drug screen for cell cycle checkpoint inhibitors in PARPi-resistant BRCA-mutant ovarian cancer cell lines. (AID 1963452; calls by dose curve). The note with it: PEO1/OlaR viability, CellTiter-Glo luminescence, 96 h, stronger effect = lower value. Put shortly: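 PEO1, PEO4 and PEO1/OlaR ovarian cancer cells, 600 per well, exposed 96 h at 37C to a dilution series. Viability read by CellTiter-Glo luminescence, normalized to DMSO and empty wells; activity summarized as Z-AUC.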

The mark [6] stands for this setting: measured here: PEO1 parental Z-AUC.

Results filed as inconclusive are left out. Active and inactive are the calls of the source. Unless noted, the call rests on the fitted dose curve; in most records, active means well fitted curve in the direction sought with a large enough effect; inconclusive means small, poorly fitted or top-dose-only effect, or another doubt; inactive means no such curve, though single readings can be large; an effect the other way counts as inactive or inconclusive.

Sequence of Glutathione peroxidase 1 (Homo sapiens) (P07203 whole entry, looked up): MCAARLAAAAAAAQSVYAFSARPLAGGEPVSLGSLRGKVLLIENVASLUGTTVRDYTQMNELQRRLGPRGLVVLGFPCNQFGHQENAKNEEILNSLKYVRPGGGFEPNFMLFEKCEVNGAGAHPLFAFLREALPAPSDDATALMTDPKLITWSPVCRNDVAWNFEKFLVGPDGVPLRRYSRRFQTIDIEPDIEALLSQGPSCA
Sequence of Phospholipid hydroperoxide glutathione peroxidase GPX4 (Homo sapiens) (P36969 whole entry, looked up): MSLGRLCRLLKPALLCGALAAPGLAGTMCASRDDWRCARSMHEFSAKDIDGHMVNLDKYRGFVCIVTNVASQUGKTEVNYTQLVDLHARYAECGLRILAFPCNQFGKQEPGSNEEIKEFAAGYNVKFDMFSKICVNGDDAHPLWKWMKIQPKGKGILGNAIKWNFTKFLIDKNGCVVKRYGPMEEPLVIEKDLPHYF

For the compound `Cc1ccc(-c2nn(C(C)(C)CNC(=O)c3ccncc3)c3ncnc(N)c23)cc1`, the Potency in assay [1] is 8.33 µM (active); in assay [2] it was 7.42 µM (active). Further, the Potency entry in assay [3] and in assay [4] was “inactive” in each case. In addition, the Z-AUC is -0.525 (inactive) in assay [5], -1.23 in assay [5] (setting [6]) and -1.14 in assay [5] (measured here: PEO4 Z-AUC).
For `C[C@]1(C(=O)N(CCCC(=O)O)Cc2cccc(Cl)c2)CCN1C(=O)c1csc2ccccc12`, the Potency result in assay [1], in assay [2], in assay [3] and in assay [4] was “inactive” in each case. Besides, the values for the Z-AUC in assay [5], in assay [5] (setting [6]) and in assay [5] (measured here: PEO4 Z-AUC) were 0.897 (inactive), 0.571 and 0.835, respectively.
For the compound `CCNC(=O)Nc1ccc(-c2nc3c(c(N4CCOC[C@@H]4C)n2)CCN(C2COC2)C3)cc1`, the Potency in assay [1] is 0.833 µM (active); in assay [2], 0.742 µM (active). The Potency result in assay [3] and in assay [4] was “inactive” throughout. Moreover, the Z-AUC was 0.987 (inactive) in assay [5], 1.46 in assay [5] (setting [6]) and 1.27 in assay [5] (measured here: PEO4 Z-AUC).
For `COc1ccc(Oc2cc(NCCC(F)(F)F)c3ncc(-c4ccc(C(=O)NC5CC5)c(C)c4)n3n2)c(F)c1F`, the results for the Potency in assay [1] and in assay [2] were 0.0235 µM (active) and 0.0148 µM (active), respectively. Besides, the Potency entry in assay [3] and in assay [4] was “inactive” throughout. The Z-AUC in assay [5] is 1.26 (inactive); in assay [5] (setting [6]), 0.0575; in assay [5] (measured here: PEO4 Z-AUC), -0.837.
As for `COc1ccccc1C(=O)Nc1cc2c(cc1N1CCNC[C@H]1C)n(C)c(=O)n2C`, the values for the Potency in assay [1] and in assay [2] were 20.9 µM (active) and 18.6 µM (active), respectively. Moreover, the Potency result in assay [3] and in assay [4] was “inactive” each time. The Z-AUC in assay [5] is -0.6 (inactive); in assay [5] (setting [6]), -0.159; in assay [5] (measured here: PEO4 Z-AUC), 0.121.
For the compound `Cc1ncc(NC(=O)c2cccc(C(F)(F)F)c2)cc1-c1cnc(OC2CCOCC2)c(N2CCOCC2)c1`, the Potency in assay [1] was 18.6 µM (active); in assay [2], 16.6 µM (active). Besides, the Potency result in assay [3] and in assay [4] was “inactive” each time. Further, the values for the Z-AUC in assay [5], in assay [5] (setting [6]) and in assay [5] (measured here: PEO4 Z-AUC) were -1.52 (inactive), -1.38 and -1.33, respectively.
Take `CCc1cc(/C(C)=N/OCc2ccc(C3CCCCC3)c(C(F)(F)F)c2)ccc1CN1CC(C(=O)O)C1`: the Potency result in assay [1], in assay [2], in assay [3] and in assay [4] was “inactive” in each case. In addition, the Z-AUC in assay [5] was -0.0137 (inactive); in assay [5] (setting [6]), -0.327; in assay [5] (measured here: PEO4 Z-AUC), 0.118.
For `COc1ccc2c(c1)[C@]1(C[C@H]1c1ccc3c(/C=C/c4ccc(CN5C[C@@H](C)O[C@@H](C)C5)cc4)n[nH]c3c1)C(=O)N2`, the Potency was 1.32 µM (active) in assay [1] and 0.0295 µM (active) in assay [2]. Besides, the Potency result in assay [3] and in assay [4] was “inactive” in each case. For the same compound, the Z-AUC in assay [5] is 0.356 (inactive); in assay [5] (setting [6]), -0.0342; in assay [5] (measured here: PEO4 Z-AUC), -0.785.
As for `c1ccc(-c2cc(CCC3CCNCC3)c3ccccc3n2)cc1`, the Potency in assay [1] is 16.6 µM (active); in assay [2] it was 13.2 µM (active). For the same compound, the Potency entry in assay [3] and in assay [4] was “inactive” each time. For the same compound, the Z-AUC in assay [5] is -0.417 (inactive); in assay [5] (setting [6]), 0.0933; in assay [5] (measured here: PEO4 Z-AUC) it was 0.16.
With `O=C(Nc1ncc(SCCN2CCCC2)s1)[C@]1(c2ccc(S(=O)(=O)C3CC3)cc2)C[C@H]1C1CCCCC1`, the Potency in assay [1] is 10.5 µM (active); in assay [2] it was 8.33 µM (active). The Potency entry in assay [3] and in assay [4] was “inactive” in each case. For the same compound, the Z-AUC was 0.2 (inactive) in assay [5], -0.0651 in assay [5] (setting [6]) and 0.2 in assay [5] (measured here: PEO4 Z-AUC).
As for `O=C(NO)C1(CS(=O)(=O)c2ccc(Oc3ccc(Cl)cc3)cc2)CCOCC1`, the Potency in assay [1] and in assay [2] was 16.6 µM (active) throughout. The Potency entry in assay [3] and in assay [4] was “inactive” each time. For the same compound, the Z-AUC is 1.18 (inactive) in assay [5], 0.196 in assay [5] (setting [6]) and 0.465 in assay [5] (measured here: PEO4 Z-AUC).
As to `C=CC(=O)Nc1cccc(Oc2nc(Nc3ccc(N4CCN(C)CC4)cc3)nc3ccsc23)c1`, the Potency in assay [1] and in assay [2] was 3.32 µM (active) each time. Further, the Potency entry in assay [3] and in assay [4] was “inactive” in each case. Also, the Z-AUC in assay [5] is -0.291 (inactive); in assay [5] (setting [6]), -0.486; in assay [5] (measured here: PEO4 Z-AUC) it was -0.146.
With `Cc1cc(Nc2ncnc3ccc(NC4=NC(C)(C)CO4)cc23)ccc1Oc1ccn2ncnc2c1`, the Potency in assay [1] is 18.6 µM (active); in assay [2], 16.6 µM (active). In addition, the Potency result in assay [3] and in assay [4] was “inactive” each time. Also, the Z-AUC in assay [5] was -0.395 (inactive); in assay [5] (setting [6]), -0.0434; in assay [5] (measured here: PEO4 Z-AUC), -0.29.
With `COc1cc(OC)cc(N2CCN(C(=O)Nc3nc4cc(F)ccc4nc3OC)CC2)c1`, the results for the Potency in assay [1] and in assay [2] were 20.9 µM (active) and 26.3 µM (active), respectively. Moreover, the Potency result in assay [3] and in assay [4] was “inactive” each time. For the same compound, the Z-AUC was -0.785 (inactive) in assay [5], -0.317 in assay [5] (setting [6]) and 0.136 in assay [5] (measured here: PEO4 Z-AUC).
In the case of `C/C=C/C/C=C/CCC(=O)[C@H]1O[C@H]1C(N)=O`, the Potency in assay [1] is 11.8 µM (active); in assay [2] it was 13.2 µM (active). For the same compound, the Potency entry in assay [3] and in assay [4] was “inactive” each time. Moreover, the Z-AUC in assay [5] is -0.297 (inactive); in assay [5] (setting [6]), -0.147; in assay [5] (measured here: PEO4 Z-AUC) it was -0.049.
In the case of `Nc1cc(C(F)(F)F)c(-c2nc(N3CCOCC3)nc(N3CCOCC3)n2)cn1`, the Potency in assay [1] was 0.742 µM (active); in assay [2], 0.525 µM (active). In addition, the Potency entry in assay [3] and in assay [4] was “inactive” in each case. The figures for the Z-AUC in assay [5], in assay [5] (setting [6]) and in assay [5] (measured here: PEO4 Z-AUC) were -0.884 (inactive), -0.21 and -0.177, respectively.
Take `COc1cc(Nc2cnc(C#N)c(O[C@H](C)CN(C)C)n2)ncc1-c1cnn(C)c1`: the Potency in assay [1] is 0.148 µM (active); in assay [2], 0.833 µM (active). Moreover, the Potency entry in assay [3] and in assay [4] was “inactive” in each case. Further, the figures for the Z-AUC in assay [5], in assay [5] (setting [6]) and in assay [5] (measured here: PEO4 Z-AUC) were -0.958 (inactive), -0.63 and -0.472, respectively.
As for `NC(=O)c1ccc2nc(-c3ccc(C4(N)CCC4)cc3)c(-c3ccccc3)n2n1`, the Potency is 0.296 µM (active) in assay [1] and 0.332 µM (active) in assay [2]. Moreover, the Potency entry in assay [3] and in assay [4] was “inactive” throughout. Besides, the Z-AUC was -0.331 (inactive) in assay [5], -0.179 in assay [5] (setting [6]) and 0.0521 in assay [5] (measured here: PEO4 Z-AUC).
